The text below walks through data of PubChem BioAssay (NCI).

Test systems include NCI-H23 lung; NCI-H226 lung; NCI-H322M lung; HOP-62 NSCLC; NCI-H460 lung; HOP-92 NSCLC; NCI-H522 lung; A549/ATCC NSCLC; 786-0 renal; COLO 205 colon.
Holding throughout (experiment): NCI-60 one-dose screen, 48 h (100 = growth as untreated, 0 = no growth, -100 = all killed)
Holding throughout (conditions): 10 µM unless noted

Compounds without any hit were thinned out: in the full panel of roughly 83,000, 20% have a hit.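 For each line, cells grew in 96-well plates with the test compound present at a single concentration for 48 hours.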 A number with no mark means an inactive call. Activity calls are given as the source filed them. Rule for the calls: active = growth percent below 10; inactive = the rest.

Regarding `O=C1Nc2ccccc2/C1=C\c1c(-c2ccc(F)cc2)nc2ccccn12`, the growth was 49.1% in the test on NCI-H23 lung; 79.2% with NCI-H226 lung; 83% with NCI-H322M lung; 72.4% in the test on HOP-62 NSCLC; 82.6% in the test with NCI-H460 lung; 79.3% with HOP-92 NSCLC. Further, the growth is 42.6% with NCI-H522 lung, 89% in the test with A549/ATCC NSCLC, 82.1% with 786-0 renal and 76.6% in the test on COLO 205 colon.

As to `C=C(C)[C@@H]1CC[C@]2(C(=O)N[C@@H](Cc3ccccc3)C(=O)OC)CC[C@]3(C)[C@H](CC[C@@H]4[C@@]5(C)CCC(=O)C(C)(C)[C@@H]5CC[C@]43C)[C@@H]12`, the growth in the test with NCI-H23 lung was 86.7%; with NCI-H226 lung, 94.6%; with NCI-H322M lung it was 93.4%; with HOP-62 NSCLC, 94%; in the test with NCI-H460 lung, 81.3%; in the test with HOP-92 NSCLC it was 57.6%. In addition, the growth with NCI-H522 lung is 79.7%; in the test on A549/ATCC NSCLC, 79%; in the test on 786-0 renal it was 85.8%; in the test with COLO 205 colon, 94.5%.

Turning to `Cc1ccc(CNc2c3ccccc3nc3cc(NC(=O)CCN4CCCC4)ccc23)cc1`, the growth with NCI-H23 lung is -48.1% (active); in the test on NCI-H226 lung, 35%; in the test with NCI-H322M lung it was 1.8% (active); in the test with HOP-62 NSCLC, 19.9%; in the test with NCI-H460 lung it was -64.7% (active); in the test on HOP-92 NSCLC, -0.443% (active). The growth was -41.2% (active) in the test with NCI-H522 lung, -36.9% (active) in the test on A549/ATCC NSCLC, 22.3% in the test on 786-0 renal and -40.3% (active) in the test with COLO 205 colon.

Turning to `O=C(CCN1CCCC1)Nc1ccc2c(NCCCc3ccccc3)c3ccccc3nc2c1`, the growth is 14.8% in the test on NCI-H23 lung; 42.3% with NCI-H226 lung; 16.6% in the test on NCI-H322M lung; 24.7% in the test with HOP-62 NSCLC; -72.2% (active) with NCI-H460 lung; 21.5% in the test with HOP-92 NSCLC. Moreover, the growth is -49.9% (active) with NCI-H522 lung, 15.5% with A549/ATCC NSCLC, 24.9% with 786-0 renal and -50.4% (active) in the test with COLO 205 colon.

Turning to `O=C(NCCc1ccccc1)Nc1ccc2cc3ccc(NC(=O)NCCc4ccccc4)cc3nc2c1`, the growth with NCI-H23 lung was 10.3%; in the test with NCI-H226 lung, 88.7%; with NCI-H322M lung, 19.2%; with HOP-62 NSCLC it was 39.4%; in the test on NCI-H460 lung, 16.8%; in the test on HOP-92 NSCLC, 68.1%. Moreover, the growth with NCI-H522 lung is -10.8% (active); in the test with A549/ATCC NSCLC, 73.8%; in the test on 786-0 renal, 38.4%; with COLO 205 colon, 10.8%.

In the case of `Cc1ccc(C(=O)/C(=C\c2ccc([N+](=O)[O-])cc2)S(=O)Cc2ccc(F)cc2)cc1` (stereo not given), the growth in the test on NCI-H23 lung is 31.6%; in the test on NCI-H226 lung, 41.5%; in the test on NCI-H322M lung, 72.6%; in the test with HOP-62 NSCLC, 21.5%; in the test with NCI-H460 lung, 15%; in the test with HOP-92 NSCLC it was 27.2%. Further, the growth in the test on NCI-H522 lung is -12% (active); in the test with A549/ATCC NSCLC, 73.2%; in the test on 786-0 renal, -66.1% (active); in the test with COLO 205 colon it was 2.86% (active).

Consider `Nc1nc(Nc2ccccc2SSc2ccccc2Nc2nc(N)nc(-c3ccc(C(F)(F)F)cc3)n2)nc(-c2ccc(C(F)(F)F)cc2)n1`, for which the growth in the test on NCI-H23 lung was 31.5%; in the test with NCI-H226 lung, 55.3%; in the test with NCI-H322M lung it was 88.6%; in the test with HOP-62 NSCLC, 47.8%; with NCI-H460 lung, 40%; in the test on HOP-92 NSCLC it was 90.7%. The growth in the test with NCI-H522 lung is 80%; in the test with A549/ATCC NSCLC, 5.2% (active); with 786-0 renal, 81.4%; in the test on COLO 205 colon, 86.1%.

Consider `Cc1nn(-c2ccccc2)c(Cl)c1/C=N\N=c1/sc2ccccc2n1C`, for which the growth with NCI-H23 lung was 100%; in the test on NCI-H226 lung it was 105%; in the test with NCI-H322M lung it was 97.5%; in the test with HOP-62 NSCLC, 93.1%; in the test on NCI-H460 lung, 107%; in the test on HOP-92 NSCLC it was 84.5%. The growth was 97.7% with NCI-H522 lung, 85.1% with A549/ATCC NSCLC, 92.6% in the test with 786-0 renal and 109% in the test with COLO 205 colon.

In the case of `N#Cc1c(NC(=O)NCc2ccccc2)sc2c1CCCC2`, the growth with NCI-H23 lung was 29%; in the test with NCI-H226 lung, 29.5%; with NCI-H322M lung, 42.2%; in the test with HOP-62 NSCLC, 40.2%; with NCI-H460 lung it was 2.62% (active); in the test with HOP-92 NSCLC, 42%. In addition, the growth is 21.9% in the test with NCI-H522 lung, 28.5% in the test on A549/ATCC NSCLC, 35.6% in the test with 786-0 renal and 10.1% in the test with COLO 205 colon.

With `Cc1cc(C(=O)/C=C/c2ccc[nH]2)ccc1-n1ccc(C(F)(F)F)n1`, the growth with NCI-H23 lung was 89.5%; in the test on NCI-H226 lung, 89.8%; in the test with NCI-H322M lung, 97.5%; with HOP-62 NSCLC, 106%; in the test on NCI-H460 lung, 98.9%; with HOP-92 NSCLC, 104%. Moreover, the growth with NCI-H522 lung is -9.61% (active); in the test with A549/ATCC NSCLC it was 84.9%; in the test on 786-0 renal, 48.7%; with COLO 205 colon it was 115%.

Consider `CC1(C)CC(=O)C2=C(C1)N(c1ccc(F)cc1F)C(N)=C(C#N)C2c1cc(Br)ccc1F` (stereo not given), for which the growth in the test with NCI-H23 lung was 86.7%; with NCI-H226 lung it was 103%; in the test with NCI-H322M lung, 95.4%; in the test on HOP-62 NSCLC it was 89.9%; in the test with NCI-H460 lung, 95%; in the test on HOP-92 NSCLC, 119%. Further, the growth with NCI-H522 lung was 80.7%; with A549/ATCC NSCLC it was 79.3%; in the test on 786-0 renal, 98.6%; in the test on COLO 205 colon it was 118%.

Regarding `CCNC(=O)Oc1ccc(/C(=C(\C)c2ccccc2)c2ccc(OCCN(CC)CC)cc2)cc1`, the growth with NCI-H23 lung was 78.9%; in the test with NCI-H226 lung it was 95.6%; with NCI-H322M lung, 99%; in the test on HOP-62 NSCLC it was 96.2%; in the test on NCI-H460 lung, 86.6%; in the test on HOP-92 NSCLC, 70.9%. In addition, the growth with NCI-H522 lung is 93.7%; with A549/ATCC NSCLC, 65.5%; in the test on 786-0 renal, 66.3%; in the test with COLO 205 colon, 52.2%.

`O=C(NCCNc1nccc(-c2c(-c3cccc(F)c3)nc3sccn23)n1)c1ccc(Cl)cc1`: the growth was 73.5% in the test on NCI-H23 lung; 51.2% in the test on NCI-H226 lung; 66.3% with NCI-H322M lung; 91.9% with HOP-62 NSCLC; 35.8% in the test with NCI-H460 lung; 87.1% in the test on HOP-92 NSCLC. Besides, the growth in the test with NCI-H522 lung is 68.4%; in the test on A549/ATCC NSCLC, 34.8%; in the test on 786-0 renal, 54.6%; in the test with COLO 205 colon it was 29.8%.
